Compounds without any hit were thinned out: in the full panel of roughly 83,000, 20% have a hit.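 In brief: 96-well plates, 48 h treatment, single concentration, percent growth endpoint.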 A number with no mark means an inactive call. Activity calls are given as the source filed them. The calls were made as follows: active = growth percent below 10; inactive = the rest.
How the values were obtained:
Assay in all cases: NCI-60 one-dose screen, 48 h (100 = growth as untreated, 0 = no growth, -100 = all killed)
Settings in all cases: 10 µM unless noted
SR leukemia = test system: SR leukemia
OVCAR-8 ovarian = test system: OVCAR-8 ovarian
OVCAR-5 ovarian = test system: OVCAR-5 ovarian
OVCAR-4 ovarian = test system: OVCAR-4 ovarian
SK-OV-3 ovarian = test system: SK-OV-3 ovarian
IGROV1 ovarian = test system: IGROV1 ovarian
OVCAR-3 ovarian = test system: OVCAR-3 ovarian
HS 578T breast = test system: HS 578T breast
NCI/ADR-RES ovarian = test system: NCI/ADR-RES ovarian
RPMI-8226 leukemia = test system: RPMI-8226 leukemia

| SMILES | growth (SR leukemia) | growth (OVCAR-8 ovarian) | growth (OVCAR-5 ovarian) | growth (OVCAR-4 ovarian) | growth (SK-OV-3 ovarian) | growth (IGROV1 ovarian) | growth (OVCAR-3 ovarian) | growth (HS 578T breast) | growth (NCI/ADR-RES ovarian) | growth (RPMI-8226 leukemia) |
| --- | --- | --- | --- | --- | --- | --- | --- | --- | --- | --- |
| NC(=O)c1ncn(C2OC(CO)C(O)C2O)n1 (configuration not stated) | 73.2% | 87.5% | 95.2% | 87.8% | 87.9% | 4.17% (active) | 95.1% | 86.4% | 88.6% |  |
| CCOC(=O)c1cnc2c(cnn2CC)c1NN=C(C)C | 65.9% | 98.9% | 80.3% | 96.2% | 98.5% | 9.1% (active) | 104% | 94.5% | 83.3% |  |
| CC1=CC2(C)/C=C(C)/C=C\CC(O)/C=C3/C=CC(=C4C(=O)OC2(CC1C)C4=O)OC3 (configuration not stated) |  | 0.804% (active) | -57.9% (active) | -40.6% (active) | 94.6% | -49.1% (active) | -100% (active) | -34% (active) | -61.8% (active) | -23.8% (active) |
| COc1cccc(/C=C2\COc3ccc(-c4ccccc4)cc3C2=O)c1 |  | 3.02% (active) | 49.6% | 65.2% | 74.3% | 4.34% (active) | -44% (active) | -9.75% (active) | 5.38% (active) | -31.4% (active) |
| Fc1ccccc1CSc1ncnc2nc[nH]c12 | 105% |  | 110% | 113% |  |  | 118% | 111% | 114% | 95.1% |
| NS(=O)(=O)c1cccc(NC(=O)C(=O)C2C(=O)Nc3ccccc32)c1 (configuration not stated) |  | 106% | 96% | 102% | 106% | 76.4% | 96.6% | 101% | 97.5% | 47.7% |
| Cn1c2c(Cl)c(Cl)ccc2c2cc(N)[nH]c(=O)c21 |  | 73.7% | 66.2% | 87.2% | 92.2% | 54.7% | 86.2% | 51.5% | 74.6% | 94.9% |
| COc1ccc(-c2c(-c3ccccc3)noc2N)cc1OC | 76.6% | 100% | 117% | 113% | 107% | 113% | 117% | 148% | 104% |  |
| C#Cc1cccc(NC(=O)Nc2ccc(NC(=O)CCl)cc2)c1 | -36.4% [8.25 µM] (active) |  | -14.5% [8.25 µM] (active) | -50.8% [8.25 µM] (active) |  | -88% [8.25 µM] (active) | -88% [8.25 µM] (active) | -4.85% [8.25 µM] (active) | -8.33% [8.25 µM] (active) | -37.1% [8.25 µM] (active) |
| c1ccc(Cn2nc3c(c2-c2ccccc2)-c2oncc2CC3)cc1 | 72.4% | 86.8% | 107% | 87.5% | 115% | 110% | 106% |  | 84.1% |  |
| NC(=O)c1cccc(-n2ccc3cc(NC(=O)Nc4cc(C(F)(F)F)cc(C(F)(F)F)c4)ccc32)n1 | 44.3% | 37.2% | 72.4% | 44% | 73.7% | 29.8% | 39.1% | 38.6% | 41.8% |  |
| Nc1nnc2cc(Cl)ccc2n1 |  | 105% | 105% | 111% | 96.5% | 96.3% | 145% | 86.4% | 96.3% | 68.9% |
| O=C(O)C(/C=C/c1ccco1)=N\Nc1nc(-c2ccc(Cl)cc2)cs1 | 41.5% | 36.6% | 98.9% | 43.1% | 70.9% | -10% (active) | -4.27% (active) | 77.3% | 12.5% |  |
| COc1cc2nc(-c3ccc(C(F)(F)F)cc3)cc(OCCN3CCCC3)c2cc1OC | 29.9% |  | 67.6% | 94.9% |  | 60.9% | 97.3% | 79.8% | 72.9% | 55.9% |
| Cc1ccc(S(=O)(=O)Nc2ccc(Cl)cc2)cc1 |  | 102% | 97.3% | 89.7% | 112% | 98.9% | 115% | 100% | 91.9% | 101% |
| Cc1n[nH]c(C)c1-c1c(C)n[nH]c1C | -6.74% (active) |  | 2.14% (active) | -17.5% (active) | 46.8% | 5.52% (active) | -53.4% (active) | -8.48% (active) | 9.39% (active) |  |
| COc1ccccc1/C=C1\COc2ccc(-c3ccccc3)cc2C1=O |  | 36.1% | 104% | 76.1% | 50.7% | 56.6% | -29% (active) | 38.9% | -45.6% (active) | -37.3% (active) |
| Cc1c(C2=CCCCC2)c2ccccn2c1C(=O)c1cccc(S(=O)(=O)N2CCOCC2)c1 |  | 94.9% | 106% | 52.2% | 92.6% | 75.7% | 73% | 75.8% | 60.5% | 46.9% |

| SMILES | growth (SR leukemia) | growth (OVCAR-8 ovarian) | growth (OVCAR-5 ovarian) | growth (OVCAR-4 ovarian) | growth (SK-OV-3 ovarian) | growth (IGROV1 ovarian) | growth (OVCAR-3 ovarian) | growth (HS 578T breast) | growth (NCI/ADR-RES ovarian) | growth (RPMI-8226 leukemia) |
| --- | --- | --- | --- | --- | --- | --- | --- | --- | --- | --- |
| NC(=S)N/N=C(\c1ccc(Cl)cc1)C1CC1 |  | 70.9% | 95.5% | 68.2% | 92.8% | 45.7% | 58.2% | 99.6% | 67.3% | 67.3% |
| CCNNC(=O)[C@@H]1[C@H](c2cc(OC)c(OC)c(OC)c2)c2cc3c(cc2[C@H](O)[C@H]1CO)OCO3 |  | -13.3% (active) | 33.6% | 35.2% | 1.47% (active) | 20.8% | -47.8% (active) | 23.1% | -13.7% (active) | 32.8% |
| [O-][n+]1ccccc1CCN(O)CCc1cccc[n+]1[O-] |  | 101% | 97.7% | 107% | 101% | 106% | 106% | 94.5% | 99.8% | 102% |
| Nc1nnc(C(=O)c2cnc3n(c2=O)CCCCC3)s1 | 107% | 105% | 104% | 111% | 101% | 110% | 102% | 99.7% | 94.7% |  |
| O=C(Nc1ccc(Cl)cc1)Nc1ccc(Cl)c(Cl)c1 |  | 21.2% | 23.9% | 21.8% | 20.2% | 21.5% | -31% (active) | 33% | -18.8% (active) | -27.6% (active) |
| COc1ccc(-c2cnc(N)nc2-c2ccc(OC)cc2O)cc1 | 66.9% | 89.5% | 102% | 86.5% | 103% | 83.8% |  | 157% | 85.7% |  |
| Cn1/c(=N/NC(N)=S)ccc2ccccc21 |  | 74.6% | 99% | 93.3% | 107% | 44.7% | 44.1% | 103% | 77% | 78.2% |
| Cc1c(C(=O)NO)sc2ncnc(Nc3ccc(NC(=S)Nc4ccccc4)cc3)c12 | 110% | 103% | 103% | 105% | 121% | 112% | 111% | 105% | 99.6% |  |
| CC(C)(C)OC(=O)N1CCN(c2ccc(N)cc2)C(=O)C1 | 81.2% | 107% | 112% | 108% | 109% | 112% | 117% | 105% | 102% |  |
| c1ccc(-c2nnc(Nc3ccc4c(c3)OCCO4)o2)c(NCc2ccncc2)c1 | 10.9% | 20.2% | 32.2% | 35.5% | -2.96% (active) | 28.5% | -36.9% (active) | 64.4% | 4.75% (active) |  |
| O=c1nc2n(nc1/C=C/c1ccco1)CC(c1ccc(Cl)cc1)=NN2 | 45% | 67.9% | 122% | 95.3% | 93% | 8.48% (active) | 109% | 116% | 100% |  |
| O=S(=O)(c1cccc(NC2=Nc3cccc4cccc2c34)c1)N1CCCC1 |  | 83.7% | 100% | 46.9% | 84.1% | 80% | 84.3% | 76.8% | 66% | 48.8% |
| COc1ccc(Cn2nc3c(c2-c2cc(OC)c(OC)c(OC)c2)-c2oncc2CC3)cc1 | 25.5% | 107% | 88% | 86.8% | 94.7% | 81.8% | 98% | 116% | 65.9% |  |
| COc1ccc(Cn2nc(-c3cc(OC)c(OC)c(OC)c3)c3c2CCc2cnoc2-3)cc1OC | 1.81% (active) | 79% | 89.9% | 70.7% | 47% | 63.4% | 39.7% | 72.5% | 26.1% |  |
| Cc1cc(C)n(Nc2nc3ccccc3[nH]c2=O)c(=O)c1C#N | 82.5% | 97.7% | 99.7% | 93.4% | 96.9% | 94.8% | 101% | 92.7% | 101% |  |
| COc1cc(OC)cc(C2C3=C(COC3=O)Nc3cc(OC)ccc32)c1 (configuration not stated) | 8.35% (active) |  | 39.5% | 49.4% | -3.6% (active) | 42.2% | -50% (active) | 68.1% | -18.6% (active) |  |
| CSc1nnc2c(=O)n(C)c(=O)n(C)c2n1 |  | 106% | 100% | 105% | 103% | 101% | 144% | 86.6% | 101% | 75.8% |

Reference: PubChem BioAssay (NCI)
